The nature of test [1]: Her2 expression decrease, cell viability multiplex – SKBR3 breast tumor cells, AlphaScreen, ATP viability, primary screen (AID 461).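 As to Her2 level: lower value means less Her2 protein in the cells.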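 As to viability: percent of carrier control wells set as 100% viability.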 The conditions noted are these: SKBR3 Her2 protein level, 18-24 h, measured here: SKBR3 viability, ATP luminescence, at 10 µM.
For test [2], the target named is Receptor tyrosine-protein kinase erbB-2 (Homo sapiens) (UniProt P04626). Described as above. As to conditions: 18-24 h, at 10 µM, stronger effect = lower value.
Chain of Receptor tyrosine-protein kinase erbB-2 (Homo sapiens) (P04626 whole entry, looked up): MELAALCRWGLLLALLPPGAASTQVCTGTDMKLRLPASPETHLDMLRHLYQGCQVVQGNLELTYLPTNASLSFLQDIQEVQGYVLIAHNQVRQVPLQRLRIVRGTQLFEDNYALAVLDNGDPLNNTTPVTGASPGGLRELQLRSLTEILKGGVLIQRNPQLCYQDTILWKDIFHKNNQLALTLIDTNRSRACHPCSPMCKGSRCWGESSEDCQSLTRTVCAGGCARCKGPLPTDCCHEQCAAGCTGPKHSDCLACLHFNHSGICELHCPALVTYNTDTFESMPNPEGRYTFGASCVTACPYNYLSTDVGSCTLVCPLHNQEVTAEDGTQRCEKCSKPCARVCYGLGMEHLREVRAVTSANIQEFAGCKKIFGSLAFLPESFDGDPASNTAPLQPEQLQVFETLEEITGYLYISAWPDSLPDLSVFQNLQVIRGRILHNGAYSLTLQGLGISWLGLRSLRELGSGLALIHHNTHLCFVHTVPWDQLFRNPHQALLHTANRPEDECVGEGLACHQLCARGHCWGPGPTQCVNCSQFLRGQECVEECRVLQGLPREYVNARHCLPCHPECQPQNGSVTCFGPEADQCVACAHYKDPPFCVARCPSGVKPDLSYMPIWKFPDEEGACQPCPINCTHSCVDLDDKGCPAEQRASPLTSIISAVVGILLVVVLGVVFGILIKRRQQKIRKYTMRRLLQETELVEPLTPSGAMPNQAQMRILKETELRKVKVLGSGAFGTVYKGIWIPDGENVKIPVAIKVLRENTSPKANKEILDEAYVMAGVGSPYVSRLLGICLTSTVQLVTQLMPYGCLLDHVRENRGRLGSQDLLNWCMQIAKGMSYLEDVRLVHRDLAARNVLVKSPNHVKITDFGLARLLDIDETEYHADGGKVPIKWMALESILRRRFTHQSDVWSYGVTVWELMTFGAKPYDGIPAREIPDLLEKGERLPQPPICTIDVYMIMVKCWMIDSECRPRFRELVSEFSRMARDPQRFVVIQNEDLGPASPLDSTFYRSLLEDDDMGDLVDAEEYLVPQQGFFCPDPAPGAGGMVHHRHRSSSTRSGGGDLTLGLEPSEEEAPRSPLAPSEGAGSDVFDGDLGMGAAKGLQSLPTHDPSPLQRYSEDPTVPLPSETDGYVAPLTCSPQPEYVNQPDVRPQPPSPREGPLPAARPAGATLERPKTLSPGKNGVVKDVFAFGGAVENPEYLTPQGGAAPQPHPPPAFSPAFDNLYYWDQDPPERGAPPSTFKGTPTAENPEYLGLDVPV
Test [3] is described as follows: reduced viability of SK-BR-3 breast cancer cells – cell-based, 24 h, human, pilot screen (AID 572;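 active = viability at or below 10% of carrier control in both of two separate runs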;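 also: compound exposure lasted between 18 and 24 h rather than exactly 24 h; 100% = carrier-treated control wells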). As to conditions: SK-BR-3 viability, CellTiter-Glo luminescence, at 10 µM, stronger effect = lower value. Background: ATP-based viability assays read luminescence as a measure of living cells.
Test [4] can be described thus: HUVEC growth inhibition – cell-based, human, primary screen (AID 575;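 active = viability at or below 30% in both replicate assays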;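 also: 100% = median of untreated cell wells with 0.1% DMSO on each plate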). The conditions noted are these: HUVEC proliferation, CellTiter-Glo luminescence, 72 h; at 10 µM; stronger effect = lower value.
A short description of test [5]: H69AR cell proliferation blockers – human, duplicate replicates, primary screen (AID 580;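 active = viability at or under a set limit in both replicates, limit being median viability minus 3 SD, cut at about 48% in these data, passing the limit was not always enough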;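 also: 100% = mean luminescence of untreated wells and 0% = no signal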). The conditions noted are these: H69AR lung tumor cells viability, ATP luminescence, 72 h; at 10 µM; stronger effect = lower value.
Test [6] in a line: MRP1 drug-resistance reversers in H69AR cells – cell-based, doxorubicin co-treatment, pilot screen (AID 601;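 active = viability loss from added drug above about 55%, and viability with drug at most 40%, in both replicates, limit read from the data, passing the limit was not always enough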). The conditions noted are these: CellTiter-Glo, 72 h, at 10 µM; for differential viability (reversal): stronger effect = higher value.
A short description of test [7]: yeast transport mutant growth inhibition pilot in 384-well plates, post-Golgi transport modulator project (AID 636; in the data active = inhibition above about 31%). As to conditions: absorbance 615 nm, about 18 h, stronger effect = higher value.
Test [8] in a line: growth suppression of yeast trafficking mutant, preliminary HTS, modulators of trafficking downstream of Golgi apparatus project, 1536-format plate, OD 615 nm (AID 637; in the data active = inhibition above about 30%). As to conditions: yeast transport mutant growth, absorbance 615 nm, 18 h; stronger effect = higher value.
Test [9] in a line: S. cerevisiae growth inhibition in permissive medium (OD615), pilot counter-assay for S. cerevisiae lifespan shortening project, permissive growth control (AID 705;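 active = growth inhibition above 25% in both replicates, a cutoff set 3 SD above the mean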). As to conditions: OD615, 24 h, at 10 µM, stronger effect = higher value.
The nature of test [10]: S. cerevisiae growth inhibition in restrictive medium, OD615, pilot screen, restrictive growth control, yeast lifespan reduction project (AID 706;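 active = growth inhibition above a set limit, 3 SD over mean compound inhibition, in both replicates, cut at about 43% in these data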;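 also: modified DeaD lifespan yeast strain shifted to restrictive glucose medium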). As to conditions: OD615, 48 h, at 10 µM, stronger effect = higher value.
A short description of test [11]: doxorubicin toxicity protection in MRP-1 cells – H69AR cells, CellTiter-Glo, duplicate, MRP-1 activator project, pilot screen (AID 807;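 active = viability increase at or above a cutoff of the median across tested compounds plus 3 SD, cut at about 8.5% in these data, passing the limit was not always enough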;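 also: compound pretreatment 18-22 h then 72 h combined with doxorubicin; 0% = doxorubicin alone and 100% = vehicle without doxorubicin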). The conditions noted are these: H69AR viability with doxorubicin, CellTiter-Glo luminescence; at 10 µM; stronger effect = higher value.
The nature of test [12]: viability of HCT116 without oncogenic beta-catenin – human colon tumor cells, pilot screen (AID 823;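 active = cell viability at or below a set limit in both duplicate runs, the limit being the all-compound median minus 4 SD, cut at about 23% in these data, passing the limit was not always enough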;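 also: 0% = wells killed by 20 µM Hyamine and 100% = untreated DMSO cell wells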). The conditions noted are these: HCT116 beta-catenin knockout viability, CellTiter-Glo, 60 h; at 10 µM; stronger effect = lower value.
Test [13] in a line: viability of PTEN-null HCT116 cells – cell-based, HCT116 clonal line, CellTiter-Glo, pilot screen (AID 824;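 active = viability at or below 27.92% in each of two runs, the all-compound median minus 4 SD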;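 also: 0% = 20 µM Hyamine control and 100% = vehicle cell control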). The conditions noted are these: HCT116 PTEN-deleted viability, 60 h, at 10 µM, stronger effect = lower value.
Test [14] can be described thus: RAM pathway blockade in budding yeast – dse1pr::URA3 reporter, 5-FOA selection, pilot screen (AID 869;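 active = inhibition over a set limit, the all-compound mean plus 3 SD, in both replicate runs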;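 also: 0% = DMSO wells with no growth and 100% = 10 µM 1-NA-PP1 with full growth; RAM network block rescues cells from 5-FOA so hits raise OD615 growth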). As to conditions: S. cerevisiae dse1pr::URA3 5-FOA growth, OD615, 2 d; at 10 µM; stronger effect = higher value; strain carries analog-sensitive mutant Cbk1 kinase.
Test [15] in a line: RAM signaling pathway blockade in yeast – S. cerevisiae, Pdr1DBD-CYC8 efflux-inhibited sensitized strain, primary screen (AID 1298;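 active = RAM network inhibition above 8.4% in each of two replicates, 3 SD over the compound average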;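 also: 0% = DMSO untreated cells without growth and 100% = 10 µM 1-NA-PP1 full growth; higher means more yeast growth rescued from 5-FOA killing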). As to conditions: S. cerevisiae cbk1-as DSE1-URA3 strain, 5-FOA growth OD615, 2 d; at 50 µM; stronger effect = higher value.
Setting [16] is: H69AR cells + 2 uM doxorubicin, measured here: viability with 2 uM doxorubicin, stronger effect = lower value.
The mark [17] stands for this setting: H69AR cells, compound alone cytotoxicity.

Records with an inconclusive call do not appear. Activity calls are given as the source filed them.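 The calls were made as follows, unless noted: active = Her2 level under about 52% in both replicate screens, with viability over 70% of control (limit read from the data); inconclusive = Her2 under the limit in one screen only, or viability under 70%; inactive = Her2 level above the set limit.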

As a reminder, the viability is a read-out of living cells in per cent, often relative to untreated cells. A word on the inhibition: it is the change of the read-out against control, counted positive when it falls. Regarding `CC1(C)CC(=O)c2cnc(NC(=O)Cc3ccc(Cl)cc3)nc2C1`, the viability in test [1] is 71.5%; in test [3], 71.5% (inactive); in [4], 96.2% (inactive); in test [5], 100% (inactive); in [6] (setting [16]), 89.6%; in test [6] (setting [17]), 100%. The viability in test [12] is 94.4% (inactive); in test [13], 90.6% (inactive). Further, the Her2 level in [2] was 96.5% (inactive). Further, in test [6] (H69AR cells + 2 uM doxorubicin), the differential viability (reversal) is 10.6% (inactive). Moreover, the inhibition in test [7] was -9.46% (inactive); in test [8] it was -0.98% (inactive); in test [14] it was 2.17% (inactive). For the same molecule, the growth inhibition is -5.41% (inactive) in [9] and -16.6% (inactive) in test [10]. Further, in test [11], the viability increase was 2.03% (inactive). In addition, in test [15], the RAM network inhibition was 5.3% (inactive).

As for `Cc1cc(C)n(-c2ccc(N3CCOCC3)nn2)n1`, the viability in test [1] was 108%; in [3] it was 108% (inactive); in test [4], 98.1% (inactive); in test [5], 89.5% (inactive); in [6] (setting [16]), 93.8%; in test [6] (setting [17]) it was 89.5%. Further, the viability was 103% (inactive) in [12] and 101% (inactive) in test [13]. In addition, the Her2 level in test [2] is 99% (inactive). For the same molecule, the differential viability (reversal) in test [6] (H69AR cells + 2 uM doxorubicin) is -4.32% (inactive). Also, the inhibition in test [7] was 0% (inactive); in test [8] it was 0% (inactive); in test [14] it was 0.245% (inactive). For the same molecule, the growth inhibition is 1.14% (inactive) in test [9] and 10.2% (inactive) in [10]. Moreover, the viability increase in [11] was -0.17% (inactive). In test [15], the RAM network inhibition is -0.52% (inactive).

For the molecule `O=C(NC1CCCCCC1)c1c(F)c(F)c(F)c(F)c1F`, the viability in test [1] is 76.5%; in test [3], 76.5% (inactive); in test [4], 78.9% (inactive); in test [5], 101% (inactive); in test [6] (setting [16]), 85.2%; in test [6] (setting [17]), 101%. Moreover, the viability in test [12] was 91.8% (inactive); in test [13], 93.5% (inactive). Besides, the Her2 level in test [2] is 92% (inactive). Besides, the differential viability (reversal) in test [6] (H69AR cells + 2 uM doxorubicin) is 15.7% (inactive). In addition, the inhibition was 0.26% (inactive) in test [7], -8.67% (inactive) in [8] and 1.01% (inactive) in test [14]. The values for the growth inhibition in test [9] and in test [10] were 4.54% (inactive) and 7.52% (inactive), respectively. In addition, in test [11], the viability increase was -3.82% (inactive). Besides, in test [15], the RAM network inhibition was -1.79% (inactive).

Turning to `COc1ccc(OC)c2[nH]c(=O)c(CCNC(=O)C(C)C)cc12`, the viability in test [1] is 109%; in [3] it was 109% (inactive); in test [4], 83.2% (inactive); in test [5], 88.6% (inactive); in [6] (setting [16]) it was 90.5%; in test [6] (setting [17]), 88.6%. Besides, the results for the viability in test [12] and in test [13] were 108% (inactive) and 103% (inactive), respectively. In [2], the Her2 level was 118% (inactive). Besides, the differential viability (reversal) in test [6] (H69AR cells + 2 uM doxorubicin) was -1.89% (inactive). The figures for the inhibition in [7], in [8] and in test [14] were -3.33% (inactive), 1.83% (inactive) and 0.005% (inactive), respectively. Further, the growth inhibition is -3.17% (inactive) in test [9] and -5.05% (inactive) in test [10]. Besides, the viability increase in test [11] was -0.71% (inactive). The RAM network inhibition in [15] was 1.31% (inactive).

For `O=C1c2ccccc2C(Nc2ccc3c(c2)OCCO3)N1Cc1ccc2c(c1)OCO2` (stereo not given), the viability in test [1] is 91%; in [3] it was 91% (inactive); in test [4], 64.8% (inactive); in test [5] it was 86.4% (inactive); in test [6] (setting [16]), 90.4%; in test [6] (setting [17]), 86.4%. The viability in test [12] is 82.2% (inactive); in test [13], 72.2% (inactive). Further, the Her2 level in test [2] is 94.5% (inactive). Besides, the differential viability (reversal) in test [6] (H69AR cells + 2 uM doxorubicin) was -4.04% (inactive). For the same molecule, the inhibition in test [7] is -5.73% (inactive); in test [8], 0.5% (inactive); in [14], 2.92% (inactive). For the same molecule, the growth inhibition in test [9] is -4.37% (inactive); in test [10] it was 8.02% (inactive). In addition, the viability increase in [11] was 0.68% (inactive). Moreover, in test [15], the RAM network inhibition was 4.31% (inactive).

The values above are taken from PubChem BioAssay.
